Data from PubChem BioAssay (NCI).
About 83,000 compounds went through this panel and 20% of them were active in at least one assay; those are over-represented in the sample as a whole.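 Note: values are percent growth. 100 is the growth of untreated cells, values between 100 and 0 indicate rising inhibition; between -100 and 0 indicates cell death.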 A number with no mark means an inactive call. The source made the active and inactive calls. How the source made its calls: active means growth percent below 10; inactive means the rest.

Legend:
Assay in all cases: NCI-60 one-dose screen, 48 h (100 = growth as untreated, 0 = no growth, -100 = all killed)
Settings in all cases: 10 µM unless noted
[1] = system: SK-MEL-2 melanoma
[2] = system: EKVX NSCLC
[3] = system: SN12C renal
[4] = system: UO-31 renal
[5] = system: TK-10 renal
[6] = system: ACHN renal
[7] = system: CAKI-1 renal
[8] = system: A498 renal
[9] = system: CCRF-CEM leukemia
[10] = system: MOLT-4 leukemia

SMILES | growth [1] | growth [2] | growth [3] | growth [4] | growth [5] | growth [6] | growth [7] | growth [8] | growth [9] | growth [10]
Cc1c2c(cn1Cc1ccccc1)CCc1cn[nH]c1-2 | 96.4% | 99.1% | 98.3% | 75.2% | 118% | 99.6% | 84.1% | 108% | 77% | 85.1%
COc1cc2oc3cc(C)oc(=O)c3c2cc1OC | 97.2% | 102% | 92.8% | 82.7% | 96.7% | 94% | 86.4% | 86.3% | 112% | 95%
N#Cc1c(N)n2c(nc1=Nc1ccc(Cl)cc1)sc1cc(Cl)ccc12 | 69.8% | 62.3% | 88.4% | 61.3% | 108% | 91.3% | 75.5% | 91.1% | 92% | 27.8%
CC(=O)OCCc1ccccc1 | 99.6% | 96.2% | 95% | 97.8% | 106% | 100% | 77.1% | 95.5% | 105% | 91.9%
COc1ccc(Nc2ncc(Br)c(NCCCNC(=O)C3CCC3)n2)cc1 | 42.1% | 37.2% | 27.8% | -19.8% (active) | 5.53% (active) | 19.5% | 0.899% (active) | 26.1% | 17.2% | 12.1%
CC(=O)c1sc(-c2ccccc2)cc1N | 109% | 44.4% | 96.1% | 88.6% | 101% | 104% | 92.9% | 84.4% | 96.6% | 91.7%
COc1cc(/C=C/C(=O)c2cccc(-n3cc(-c4ccccc4)[nH]c3=O)c2)cc(OC)c1OC | -64.5% (active) | 17% | 10.4% | -45.2% (active) | -5.4% (active) | -64.9% (active) | 12.2% | 33.2% | 3.61% (active) | -12.6% (active)
CNC(=O)c1c(NC(=O)c2ccc(C(C)(C)C)cc2)sc2c1CCC(=O)C2 | -2.66% (active) | 14.6% | 7.81% (active) | -95.5% (active) | 40% | -45.9% (active) | -14.3% (active) | 12.6% | 1.79% (active) | 2.3% (active)
O=c1[nH]c(NCc2nnnn2-c2ccc(Br)cc2)nc2sc3c(c12)CCCC3 | 108% | 96.3% | 97.6% | 77.9% | 98.1% | 98.9% | 89.6% | 84.6% | 90.8% | 76.9%
NC(=S)c1csc(CCNC(=O)c2ccccc2)n1 | 115% | 115% | 91.8% | 91% | 107% | 105% | 91.3% | 89.6% | 90.3% | 102%
Cc1nc(Nc2ccc(S(=O)(=O)Nc3cc(C)on3)cc2)c2ccccc2n1 | 102% | 90% | 102% | 84.2% | 99.7% | 107% | 90.7% | 94.3% | 103% | 104%
O=C1/C(=C/c2ccc([N+](=O)[O-])cc2)COc2ccc(O)c(O)c21 | 85.5% | 41.3% | -47.3% (active) | -98.6% (active) | -8.97% (active) | -77.5% (active) | -53.1% (active) | 86.3% | -2.51% (active) | -1.02% (active)
COc1ccc(OC)c(C(=O)Nc2cccc(-c3cc(=O)c4ccccc4o3)c2)c1 | 98.2% | 90.5% | 82.6% | 95.2% | 88% | 84.7% | 79.4% | 92.4% | 86.5% | 86.3%
